Experiment [1] in a line: Nuclear factor erythroid 2-related factor 2/antioxidant responsive element (Nrf2/ARE) small molecule agonists: qHTS cell viability counter screen in human keratinocytes (AID 1919968; active = well fitted curve in the direction sought with a large enough effect in the repeat runs; an effect the other way counts as inactive or inconclusive; also: nearly all actives have a fitted effect of over 55% in size). The gist of the method:
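Fluorescence read-out from CellTiter-Fluor after 1 h at 37 C. Wells held HaCaT-derived ARE-luciferase reporter cells (1,500/well) treated 23 h with DMSO-dissolved compounds. Run in the same wells as the luciferase agonist read.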
Background: qHTS replaces the single test concentration by a dilution series.

The nature of experiment [2]: Nuclear factor erythroid 2-related factor 2/antioxidant responsive element (Nrf2/ARE) small molecule agonists: luciferase reporter gene qHTS assay in human keratinocytes (AID 1919969). Also: nearly all actives have a fitted effect of over 35% in size. Background: Reporter assays use an easily measured gene product as a stand-in for the process of interest.
Experiment [3] has as its target Gonadotropin-releasing hormone receptor (Homo sapiens) (UniProt P30968). The experiment in a line: Human gonadotropin-releasing hormone receptor (GnRHR) small molecule agonists, calcium flux assay in GnRHR-HEK293 cells (AID 1920063). Also: nearly all actives have a fitted effect of over 35% in size. In a few lines:
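Calcium-dye fluorescence, Ex/Em=480/540, recorded every 1 sec over 3 min after compound addition to GnRHR-HEK293 cells. Cells had been seeded 18 hours earlier and dye-loaded for 1 hour at 37 C. Fifteen concentrations, triplicates.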
Background: Calcium flux is commonly read through the fluorescence of an indicator in the cells.

Experiment [4] has as its target KiSS-1 receptor (Homo sapiens) (UniProt Q969F8). The experiment in a line: Human kisspeptin (KISS1R) small molecule agonists, calcium flux assay in KISS1R-HEK293 cells (AID 1920064; active = well fitted curve in the direction sought with a large enough effect in the repeat runs; an effect the other way counts as inactive or inconclusive). In a few lines: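 Calcium flux read-out: kinetic fluorescence at Ex/Em=480/540, 1 s intervals over 3 min, after pin-tool compound addition to dye-loaded KISS1R-HEK293 cells. Fifteen concentrations, triplicates.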

The nature of experiment [5]: p53 small molecule agonists, cell-based qHTS assay with rat liver microsomes (AID 1963578). The gist of the method: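 Metabolic activation is supplied by rat liver microsomes with NADPH (each 0.5 mg/mL final). p53RE-bla cells incubate with compound 16 h at 37 C; reporter activity is measured by LiveBLAzer fluorescence.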
The nature of experiment [6]: p53 small molecule agonists, cell-based qHTS assay with human liver microsomes: qHTS cell viability counter screen (AID 1963579). Also: nearly all actives have a fitted effect of over 45% in size. The gist of the method:
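After the 460/530 nm beta-lactamase read, CellTiter-Glo was added to the same wells and luminescence measured after 30 min at room temperature, giving viability of p53RE-bla cells treated 16 h with compounds plus microsomes and NADPH.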

A short description of experiment [7]: p53 small molecule agonists, cell-based qHTS assay with rat liver microsomes: qHTS cell viability counter screen (AID 1963580). Also: nearly all actives have a fitted effect of over 45% in size. In a few lines:
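Luminescent ATP readout (CellTiter-Glo, 30 min at room temperature) reports viability of p53RE-bla HCT-116 cells after 16 h at 37 C with test compounds under metabolic activation by rat liver microsomes and NADPH at 0.5 mg/mL final each.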

Experiment [8] can be described thus: p53 small molecule agonists, cell-based qHTS assay: qHTS cell viability counter screen (AID 1963581). Also: nearly all actives have a fitted effect of over 45% in size. In a few lines:
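Cytotoxicity read-out: ATP-based luminescence (CellTiter-Glo, 30 min RT) measured in the same wells as the p53 reporter assay, HCT-116 p53RE-bla cells, 16 h compound exposure at 37 C.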

Experiment [9] is described as follows: p53 small molecule agonists, cell-based qHTS assay (AID 1963582; active = well fitted activation curve with a large enough effect in the signal ratio in the repeat runs, not every such curve was filed as active; the % refers to the signal ratio). The gist of the method: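 Fluorescence intensity read-out of a beta-lactamase reporter under a p53 response element. Cells were exposed to DMSO-dissolved compounds for 16 h at 37 C, then developed with FRET substrate for 2 h at RT.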
Experiment [10] has as its target 5-hydroxytryptamine receptor 2A (Homo sapiens) (UniProt P28223). The experiment in a line: 5-hydroxytryptamine receptor 2A (HTR2A) small molecule antagonists, cell-based qHTS assay (AID 1963586). Also: nearly all actives have a fitted effect of over 45% in size. Also: potency is read from the fitted curve at half-maximal effect. The gist of the method: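 CHO cells stably expressing human HTR2A were plated for 18 h at 37 C, then loaded with calcium dye for 1 h. Compounds were preincubated 5 min at room temperature before DOI (4 nM solution) was added. Kinetic fluorescence was read for 3 min.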

Experiment [11] has the same target. The experiment in a line: 5-hydroxytryptamine receptor 2A (HTR2A) small molecule agonists, cell-based qHTS assay (AID 1963587). Also: nearly all actives have a fitted effect of over 30% in size. Also: potency is read from the fitted curve at half-maximal effect. The gist of the method:
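HTR2A-CHO cells, plated 18 h at 37 C/5% CO2, dye-loaded 1 h at 37 C; compounds in DMSO added by pin tool (agonist mode). Intracellular calcium flux read as kinetic fluorescence on FDSS over 2 min at 1 s intervals.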

Experiment [12] has as its target Muscarinic acetylcholine receptor M1 (Homo sapiens) (UniProt P11229). The experiment is described as follows: Cholinergic receptor muscarinic 1 (CHRM1) small molecule antagonists, cell-based qHTS assay (AID 1963588). Also: nearly all actives have a fitted effect of over 40% in size. Also: potency is read from the fitted curve at half-maximal effect. In a few lines: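 Compounds were tested at 15 concentrations in three independent runs. Dye-loaded CHRM1-CHO cells were exposed 5 min at room temperature before stimulation by acetylcholine added at 50nM. Intracellular calcium was read kinetically on FDSS for 3 min.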

For experiment [13] the target is unchanged. The experiment is described as follows: Cholinergic receptor muscarinic 1 (CHRM1) small molecule agonists, cell-based qHTS assay (AID 1963589). Also: nearly all actives have a fitted effect of over 35% in size. The gist of the method: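 Calcium flux read-out: kinetic fluorescence at 1 sec intervals after pin-tool compound addition to dye-loaded CHRM1-CHO cells (human M1). Agonist mode; 15 concentrations tested in triplicate independent runs.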

A short description of experiment [14]: cAMP Responsive Elements (CRE) small molecule agonists, cell-based qHTS assay (AID 1963590). The gist of the method:
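Beta-lactamase reporter readout: LiveBLAzer B/G FRET substrate, 2 h at room temperature, added after 3 h compound treatment of CRE-bla HEK 293T cells at 37 C/5% CO2.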

The target of experiment [15] is Beta-2 adrenergic receptor (Homo sapiens) (UniProt P07550). The experiment in a line: Adrenergic beta2 receptor (ADRB2) small molecule antagonists, cell-based qHTS assay (AID 1963592). Also: series mostly up to about 92 µM; nearly all actives have a fitted effect of over 50% in size. The gist of the method:
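Assay format: CHO-ADRB2 cells, 18-20hr seeding at 37C/5% CO2, then compound plus 1nM isoproterenol agonist mix for 0.5hr RT. Homogeneous time-resolved fluorescence cAMP detection after 1hr, expressed as 665/615 nm ratio.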

The target is the same in experiment [16]. The experiment in a line: Adrenergic beta2 receptor (ADRB2) small molecule agonists, cell-based qHTS assay (AID 1963593).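 Also: CHO cells stably overexpressing human ADRB2.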 The gist of the method:
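CHO cells stably over-expressing ADRB2 were plated overnight at 37C, then dosed with compounds plus a stimulation mix containing 100uM IBMX and 25uM Ro-20-1724 for 0.5hr at room temperature. cAMP was measured by HTRF competition, 1hr.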

The target in experiment [17] is D(2) dopamine receptor (Homo sapiens) (UniProt P14416). The experiment is described as follows: Dopamine D2 receptor (DRD2) small molecule agonists, cell-based qHTS assay (AID 1963594). Also: nearly all actives have a fitted effect of over 35% in size. Also: potency is read from the fitted curve at half-maximal effect. The gist of the method: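 HEK293 cells stably expressing DRD2 were cultured 24 h at 37 C, then given Ro20-1724 (0.1 mM final) and compounds for 10 min at room temperature. NKH477 (200nM) was then added for 30 min. cAMP was read by HTRF.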
Sequence of D(2) dopamine receptor (Homo sapiens) (P14416 whole entry, looked up): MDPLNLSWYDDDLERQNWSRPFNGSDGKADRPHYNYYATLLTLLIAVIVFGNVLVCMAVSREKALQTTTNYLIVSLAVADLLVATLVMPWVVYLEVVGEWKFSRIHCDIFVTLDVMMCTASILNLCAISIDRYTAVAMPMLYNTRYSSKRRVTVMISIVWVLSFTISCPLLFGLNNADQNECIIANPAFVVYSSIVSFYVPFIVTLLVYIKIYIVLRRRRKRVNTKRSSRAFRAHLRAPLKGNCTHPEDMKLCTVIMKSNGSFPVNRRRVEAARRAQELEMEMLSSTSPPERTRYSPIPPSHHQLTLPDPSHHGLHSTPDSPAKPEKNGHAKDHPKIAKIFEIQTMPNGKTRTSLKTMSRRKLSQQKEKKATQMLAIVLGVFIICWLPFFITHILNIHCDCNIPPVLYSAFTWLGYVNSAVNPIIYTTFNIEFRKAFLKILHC

Experiment [18] shares this target. The experiment is described as follows: Dopamine D2 receptor (DRD2) small molecule antagonists, cell-based qHTS assay (AID 1963595; active = well fitted inhibition curve with a large enough effect in the signal ratio in the repeat runs, with a control signal flat; the % refers to the signal ratio). In a few lines: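 In this cell-based antagonist screen, compounds act for 10 min at room temperature before a 30 min challenge with 12 nM quinpirole and 200 nM NKH477. cAMP is quantified by HTRF competition in DRD2-HEK293 cells containing 0.1 mM Ro20-1724.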

A short description of experiment [19]: G protein-coupled receptor (GPCR) small molecule agonists, calcium flux assay: HEK293 wild type cell line counter screen (AID 1920065). The gist of the method:
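Agonist mode; 18 h seeding at 37 C, 1 h dye load at 37 C; compounds pinned from DMSO, ATP as positive control; kinetic fluorescence 480/540 nm, 3 min, 1 s reads; 15 concentrations, triplicate.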

A short description of experiment [20]: cAMP Responsive Elements (CRE) small molecule antagonists, cell-based qHTS assay (AID 1963591; active = well fitted inhibition curve with a large enough effect in the signal ratio in the repeat runs, not every such curve was filed as active; the % refers to the signal ratio). In a few lines:
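HEK293T CRE-bla; 18 h preincubation; compound pin-transfer; NKH477 0.25 uM final, 3 h, 37 C; LiveBLAzer FRET substrate 2 h RT.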

Records with an inconclusive call do not appear. Calls of active or inactive are those of the source. Unless noted, calls follow the shape of the full dose curve.

Sequence of KiSS-1 receptor (Homo sapiens) (Q969F8 whole entry, looked up): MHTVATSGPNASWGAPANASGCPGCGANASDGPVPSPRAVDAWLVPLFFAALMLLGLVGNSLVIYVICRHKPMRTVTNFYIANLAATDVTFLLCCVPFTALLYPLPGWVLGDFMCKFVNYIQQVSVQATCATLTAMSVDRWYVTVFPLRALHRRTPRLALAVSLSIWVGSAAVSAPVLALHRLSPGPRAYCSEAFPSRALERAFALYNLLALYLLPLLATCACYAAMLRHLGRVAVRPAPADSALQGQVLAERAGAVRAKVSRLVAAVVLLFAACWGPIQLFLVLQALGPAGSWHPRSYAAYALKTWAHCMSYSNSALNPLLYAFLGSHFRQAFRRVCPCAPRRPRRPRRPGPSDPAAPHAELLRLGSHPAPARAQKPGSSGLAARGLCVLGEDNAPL
Sequence of Gonadotropin-releasing hormone receptor (Homo sapiens) (P30968 whole entry, looked up): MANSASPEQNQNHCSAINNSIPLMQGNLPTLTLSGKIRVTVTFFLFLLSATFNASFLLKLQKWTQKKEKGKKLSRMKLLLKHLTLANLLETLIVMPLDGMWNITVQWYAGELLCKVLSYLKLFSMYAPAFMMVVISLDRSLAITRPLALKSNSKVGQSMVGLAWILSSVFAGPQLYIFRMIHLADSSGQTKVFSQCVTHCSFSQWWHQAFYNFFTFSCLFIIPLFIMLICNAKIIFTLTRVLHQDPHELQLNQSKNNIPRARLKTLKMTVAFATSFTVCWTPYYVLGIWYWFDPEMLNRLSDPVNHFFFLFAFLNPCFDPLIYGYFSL
Sequence of 5-hydroxytryptamine receptor 2A (Homo sapiens) (P28223 whole entry, looked up): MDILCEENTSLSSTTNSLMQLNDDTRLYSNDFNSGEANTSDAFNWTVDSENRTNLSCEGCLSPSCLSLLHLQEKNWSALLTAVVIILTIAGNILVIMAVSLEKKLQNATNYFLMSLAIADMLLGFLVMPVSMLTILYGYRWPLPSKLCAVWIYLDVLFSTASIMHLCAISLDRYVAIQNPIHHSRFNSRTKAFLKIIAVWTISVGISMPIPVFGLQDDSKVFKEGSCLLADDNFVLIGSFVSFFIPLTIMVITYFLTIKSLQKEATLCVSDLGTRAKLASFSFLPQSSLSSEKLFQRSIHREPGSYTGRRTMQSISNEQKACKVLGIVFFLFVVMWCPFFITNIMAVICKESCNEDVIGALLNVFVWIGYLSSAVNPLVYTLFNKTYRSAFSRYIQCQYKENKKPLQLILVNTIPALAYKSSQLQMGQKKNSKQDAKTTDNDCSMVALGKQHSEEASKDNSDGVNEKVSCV
Sequence of Beta-2 adrenergic receptor (Homo sapiens) (P07550 whole entry, looked up): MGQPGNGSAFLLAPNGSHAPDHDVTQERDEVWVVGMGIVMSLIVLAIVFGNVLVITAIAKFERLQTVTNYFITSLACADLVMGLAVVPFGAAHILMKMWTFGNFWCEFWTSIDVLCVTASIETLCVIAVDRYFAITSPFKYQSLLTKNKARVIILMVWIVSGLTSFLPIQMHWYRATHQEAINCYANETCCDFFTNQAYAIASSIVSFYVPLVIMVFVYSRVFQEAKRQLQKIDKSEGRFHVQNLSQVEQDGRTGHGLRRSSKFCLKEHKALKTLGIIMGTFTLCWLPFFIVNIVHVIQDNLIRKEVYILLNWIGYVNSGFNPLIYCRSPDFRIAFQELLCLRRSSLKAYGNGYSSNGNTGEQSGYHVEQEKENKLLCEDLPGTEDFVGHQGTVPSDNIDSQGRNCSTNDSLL
Sequence of Muscarinic acetylcholine receptor M1 (Homo sapiens) (P11229 whole entry, looked up): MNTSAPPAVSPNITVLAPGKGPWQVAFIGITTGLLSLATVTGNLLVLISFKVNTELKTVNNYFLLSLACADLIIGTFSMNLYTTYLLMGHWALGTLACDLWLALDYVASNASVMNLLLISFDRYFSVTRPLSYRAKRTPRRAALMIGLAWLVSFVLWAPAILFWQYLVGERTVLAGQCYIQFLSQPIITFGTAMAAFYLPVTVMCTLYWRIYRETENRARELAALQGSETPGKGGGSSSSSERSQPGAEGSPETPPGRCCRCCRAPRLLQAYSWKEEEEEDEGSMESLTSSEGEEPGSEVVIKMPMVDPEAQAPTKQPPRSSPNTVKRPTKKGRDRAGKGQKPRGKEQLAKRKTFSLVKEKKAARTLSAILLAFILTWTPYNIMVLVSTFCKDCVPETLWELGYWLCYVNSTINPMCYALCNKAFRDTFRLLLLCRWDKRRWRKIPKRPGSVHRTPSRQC

In the case of `CCN(CC)CCOc1ccccc1C(=O)CCc1ccccc1`, the Potency entry in [1], in experiment [2], in experiment [3], in [5], in experiment [6] and in experiment [7] was “inactive” each time. Also, the Potency entry in [8], in experiment [9], in experiment [11], in [13], in [14] and in [15] was “inactive” in each case. The Potency entry in [16], in experiment [17] and in experiment [18] was “inactive” in each case. The outcome in [4] was inactive. Moreover, the Potency is 1.3 µM (active) in experiment [10] and 2.31 µM (active) in experiment [12].

Take `CCOC(=O)c1cccnc1`: the Potency entry in experiment [1], in [2], in experiment [3], in experiment [6], in experiment [7] and in [8] was “inactive” throughout. Further, the Potency entry in [9], in experiment [10], in [11], in experiment [12], in experiment [13] and in experiment [14] was “inactive” in each case. Further, the Potency entry in experiment [15], in experiment [16], in [17] and in experiment [18] was “inactive” in each case. In addition, the result in experiment [4] and in [19] was inactive.

Regarding `COC(=O)CC#N`, the Potency entry in experiment [1], in [2], in experiment [3], in experiment [5], in experiment [6] and in experiment [7] was “inactive” in each case. In addition, the Potency entry in experiment [8], in experiment [9], in [10], in experiment [11], in experiment [12] and in [13] was “inactive” each time. In addition, the Potency result in experiment [14], in experiment [20], in experiment [15] and in experiment [17] was “inactive” in each case. For the same compound, the result in [4] was inactive.

For the compound `Cc1scc2c1N(C(=O)CN1CCN(C)CC1)c1ccccc1NC2=O`, the Potency entry in experiment [1], in experiment [2], in [3], in experiment [5], in [6] and in [7] was “inactive” in each case. Besides, the Potency result in experiment [8], in experiment [9], in experiment [10], in experiment [11], in experiment [13] and in experiment [14] was “inactive” each time. The Potency entry in [20], in [15] and in [17] was “inactive” each time. The result in [4] was inactive.

Take `CC(C)C(=O)OCC(C)(C)C(O)C(C)C` (stereo unspecified): the Potency entry in experiment [1], in experiment [2], in [3], in [5], in [6] and in [7] was “inactive” in each case. The Potency entry in experiment [8], in [9], in [10], in [11], in experiment [13] and in experiment [14] was “inactive” throughout. Moreover, the Potency entry in experiment [20], in experiment [15], in experiment [17] and in [18] was “inactive” throughout. The result in experiment [4] was inactive.

Regarding `C[C@H](O)C(=O)Nc1c(I)c(C(=O)NC(CO)CO)c(I)c(C(=O)NC(CO)CO)c1I`, the Potency entry in [1], in experiment [2], in [3], in experiment [5], in experiment [6] and in experiment [7] was “inactive” in each case. The Potency entry in [8], in [9], in experiment [10], in [11], in experiment [12] and in experiment [14] was “inactive” each time. Besides, the Potency entry in experiment [20], in experiment [15], in experiment [17] and in experiment [18] was “inactive” throughout. In addition, the result in [4] was inactive.

On to `CCCN(CCC)CCc1cccc2c1CC(=O)N2`, for which the Potency entry in [1], in [2], in experiment [3], in experiment [5], in experiment [6] and in experiment [7] was “inactive” throughout. The Potency result in experiment [8], in experiment [9], in experiment [10], in [13], in experiment [14] and in experiment [20] was “inactive” each time. In addition, the Potency result in experiment [15], in [16] and in experiment [18] was “inactive” in each case. Further, in experiment [4], the result was inactive. Also, the Potency in experiment [11] was 16.9 µM (active); in experiment [17], 0.0619 µM (active).

These data come from PubChem BioAssay (Tox21).
